Bioassay records: PubChem, National Center for Advancing Translational Sciences (NCATS)
12-LOX inh = Primary qHTS assay for inhibitors of human arachidonate 12S-lipoxygenase (ALOX12): Round 2; purified 12hLO, xylenol orange hydroperoxide absorbance; actives 1.1% (n = 580,000); Potency, µM (top dose mostly 108 µM), for the others: top-dose activity change, negative = inhibition, actives largely listed as inhibitors; AID 1671190, 2021; Polyunsaturated fatty acid lipoxygenase ALOX12 (Homo sapiens), P18054; further: potency means the concentration at half of the fitted maximal effect
Target sequence (P18054 whole entry, looked up): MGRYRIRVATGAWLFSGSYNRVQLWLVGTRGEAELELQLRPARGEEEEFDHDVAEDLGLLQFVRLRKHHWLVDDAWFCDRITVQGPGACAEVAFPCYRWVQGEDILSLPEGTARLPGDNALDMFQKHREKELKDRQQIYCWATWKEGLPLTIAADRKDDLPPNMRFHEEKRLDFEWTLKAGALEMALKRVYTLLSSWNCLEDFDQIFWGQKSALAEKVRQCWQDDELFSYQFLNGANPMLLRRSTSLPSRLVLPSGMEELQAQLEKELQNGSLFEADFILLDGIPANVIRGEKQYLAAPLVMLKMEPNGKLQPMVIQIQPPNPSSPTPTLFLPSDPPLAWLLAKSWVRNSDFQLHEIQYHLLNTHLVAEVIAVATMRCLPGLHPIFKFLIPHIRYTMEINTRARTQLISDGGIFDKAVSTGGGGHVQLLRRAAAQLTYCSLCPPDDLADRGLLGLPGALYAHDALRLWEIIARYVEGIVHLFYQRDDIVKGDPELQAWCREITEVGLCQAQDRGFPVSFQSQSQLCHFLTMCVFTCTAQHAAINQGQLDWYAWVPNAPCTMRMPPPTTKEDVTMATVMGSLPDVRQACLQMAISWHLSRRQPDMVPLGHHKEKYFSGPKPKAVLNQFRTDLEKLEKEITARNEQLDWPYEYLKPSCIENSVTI
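Hydroperoxide product was detected by ferrous iron/xylenol orange as the 573 to 405 nm absorbance ratio. Arachidonic acid at 40 uM (final) was turned over for 30 min at room temperature by 150 nM human 12hLO, pH 7.0 Hepes buffer, after 15 min compound preincubation.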
HT1080-NT tox = qHTS for induction of synthetic lethality in tumor cells producing 2HG: qHTS for the HT-1080-NT fibrosarcoma cell line. HT-1080-NT fibrosarcoma viability, CellTiter-Glo ATP luminescence, 48 h. Potency, µM (top dose mostly 46.1 µM), for inactives: at the highest dose activity, negative = less viability, usual class: cytotoxic. actives 1.6% (n = 360,000);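 further: NT is the 2HG producing partner of a matched IDH1 knockdown line; potency means the concentration at half of the fitted maximal effect; 0% = DMSO-treated cells and -100% = media-only wells without cells; nearly all actives have a fitted effect of over 55% in size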
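Fibrosarcoma NT cells, 750 per well in 5% FBS RPMI, were exposed to compound for 48 hours. Viability: CellTiter-Glo luminescence.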
DT40 TDP1 CPT = qHTS for Inhibitors of human tyrosyl-DNA phosphodiesterase 1 (TDP1): qHTS in cells in presence of CPT; chicken DT40 Tdp1-/-;hTDP1 cells + 20 nM CPT, ATP luminescence, 48 h; Potency, µM (top dose mostly 46.2 µM), for inactives: at the highest dose activity change, negative = growth inhibition, actives largely listed as inhibitors; actives 12% (n = 420,000); further: potency means the concentration at half of the fitted maximal effect; nearly all actives have a fitted effect of over 55% in size
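Chicken DT40 Tdp1-/- cells complemented with human TDP1, 400 cells/well, exposed to compounds plus 20 nM camptothecin for at least 48 h at 37 C; viability read as ATP content by CellTiter-Glo luminescence.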
IL-1B inflam inh = qHTS for Inhibitors of Inflammasome Signaling: IL-1-beta AlphaLISA Primary Screen | actives 4.7% (n = 360,000) | THP-1 LPS/ATP IL-1B secretion, AlphaLISA, 16 h; active compounds read low | AID 743279, 2014 | activity change, % at 57.5 µM; in the data active means activity change below about -50%; inconclusive means mostly about -30% to -49%
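THP-1 cells pretreated 1 hr with compounds (up to 57.5 uM final), then stimulated with LPS (250 ng/mL final) plus ATP (1.25 mM final); secreted IL-1B measured by AlphaLISA after 16 hr, decreased signal indicating inhibition.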
DT40 TDP1 no CPT = qHTS for Inhibitors of human tyrosyl-DNA phosphodiesterase 1 (TDP1): qHTS in cells in absence of CPT. actives 15% (n = 420,000). DT40 Tdp1-/- hTDP1 cells, no CPT, ATP luminescence, 48 h. Potency, µM (doses to about 46.2 µM), without a hit: at the highest dose activity change, negative = growth inhibition, hits mostly inhibitors; further: potency means the concentration at half of the fitted maximal effect; nearly all actives have a fitted effect of over 55% in size
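Chicken DT40 Tdp1-/- cells stably complemented with human TDP1 were seeded at 400 cells/well with DMSO in place of 20 nM camptothecin. After compound pinning, cells grew at least 48 hr at 37 °C; viability read by CellTiter-Glo luminescence.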
HT1080 IDH1KD tx = qHTS for induction of synthetic lethality in tumor cells producing 2HG: qHTS for the HT-1080-IDH1KD cell line. Potency, µM (top dose mostly 46.1 µM), for the others: top-dose activity, negative = toxicity, actives largely listed as cytotoxic. HT-1080 IDH1 knockdown viability, ATP luminescence, 48 h. actives 2% (n = 360,000). AID 686971, 2013;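 further: potency means the concentration at half of the fitted maximal effect; 0% = DMSO wells and -100% = cell-free medium wells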
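Knockdown cells (IDH1KD HT-1080) received compounds 2 h after plating at 750 cells/well and were kept 48 h at 37 °C in 5% FBS RPMI. A CellTiter-Glo luminescence read gave % activity for curve fitting.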
Starred values were filed as active, the others as inactive; ? = inconclusive; / = not tested or not shown; [ ] = remark or other dose. This excerpt belongs to a sample that is enriched for hits. Unless noted, the call rests on the fitted dose curve; in most records, active means well fitted curve in the direction sought with a large enough effect; inconclusive means small, poorly fitted or top-dose-only effect, or another doubt; inactive means no such curve, though single readings can be large; an effect the other way counts as inactive or inconclusive. Unless noted, on the % scale 0 is the no-effect control and ±100 the full control effect.

SMILES	12-LOX inh	HT1080-NT tox	DT40 TDP1 CPT	IL-1B inflam inh	DT40 TDP1 no CPT	HT1080 IDH1KD tx
CCOc1ccccc1C1NC(=O)N(CC(=O)Nc2ccc(F)c(Cl)c2)C2=C1C(=O)OC2 (configuration not stated)	-7.0%	/	/	/	/	/
CC(=O)Nc1ccc(Oc2nc(C(F)(F)F)nc3ccccc23)cc1	1.3%	13.1%	1.2%	13.7	-13.0%	5.5%
COc1ccc(S(=O)(=O)N(C)c2ccc(C(=O)N3CCCCC3)cc2)cc1	-0.1%	-9.7%	?	0.0	14.6µM*	-8.8%
COc1cccc(N=c2oc3ccccc3cc2-c2nc3ccccc3[nH]2)c1	?	?	23.1µM*	-4.1	23.1µM*	?
O=C(c1ccc(N2CCN(C(=O)c3ccccc3)CC2)cc1)c1cccc(F)c1	-6.5%	-26.9%	?	-76.9*	16.4µM*	-4.6%
O=C(C1CCCN(Cc2ccccc2Cl)C1)N1CCCCC1 (configuration not stated)	?	-7.6%	-9.9%	5.4	-24.0%	5.6%
Cc1cc(C)n(-c2nc(NCCCO)c3c4c(sc3n2)CCCC4)n1	/	-6.4%	5.8µM*	-18.4	4.11µM*	-3.6%
O=C(CNC(=O)C1CCC(CNS(=O)(=O)c2ccc(Cl)cc2)CC1)NCCO (configuration not stated)	-1.0%	/	/	/	/	/
CCN1CCCc2cc(CN(CCN3CCOCC3)C(=S)Nc3ccccc3C)ccc21	?	-3.5%	-17.5%	25.4	0.8%	0.6%
COc1cccc([C@@H]2Nc3ccc(C(=O)O)cc3[C@@H]3C=CC[C@@H]32)c1OC	-22.4%	/	1.2%	/	-0.1%	/
COCCNc1nc(Nc2ccccc2Cl)c2sccc2n1	0.9%	?	?	-10.9	23.1µM*	?
COCCCNC(=O)c1ccc2c3c(onc13)-c1ccccc1C2=O	/	?	7.31µM*	-98.0*	14.6µM*	?
O=C(CCC(=O)Nc1cc(C(F)(F)F)ccc1Cl)N/N=C\c1cc([N+](=O)[O-])ccc1O	84.7%	?	10.3µM*	80.7	8.2µM*	-13.2%
O=S(=O)(Cc1ccccc1)NCc1cccc(CNS(=O)(=O)Cc2ccccc2)c1	35.5µM*	/	/	/	/	/
COc1cccc(OCCn2cc(C=O)c3ccccc32)c1	0.0%	-5.2%	16.6%	-9.7	?	-15.9%
O=C1CC(NS(=O)(=O)N2CCCC2)CN1CCc1ccccc1 (configuration not stated)	11.2%	/	/	/	/	/
COCCCNC(=S)Nc1ccc2nc3n(c(=O)c2c1)CCCCC3	-7.3%	1.0%	-13.4%	31.9	-1.6%	-1.2%
CC(=O)N1CCSc2ccc(S(=O)(=O)Nc3ccc(C)cc3)cc21	-18.9%	-1.8%	?	15.6	-16.0%	-14.9%
COc1ccc2c(C=O)c[nH]c2c1	-10.1%	-0.1%	9.7%	32.9	-25.9%	8.6%
O=C(/C=C/c1ccc(Cl)cc1Cl)N1CCN(c2ccc([N+](=O)[O-])c(N3CCOCC3)c2)CC1	3.0%	-3.2%	?	0.0	23.1µM*	6.7%
CCCCNC(=O)Cn1c(SCc2cccc(C)c2)nc2ccncc21	/	/	-23.3%	/	-19.4%	/
COC(=O)c1ccc2c(c1)sc(=NC(=O)CCS(=O)(=O)c1ccccc1)n2C	-23.3%	10.5%	?	-21.3	?	8.9%
Cc1cc(=S)c2ccccc2[nH]1	?	?	?	-85.8*	-14.8%	-21.1%
O=C(c1ccc(Cn2cncn2)cc1)N1CCN(c2cccc(Cl)c2)CC1	0.0%	/	/	/	/	/
Cc1ccc(C2C(C#N)=C(N)OC3=C2C(=O)CC(C)(C)C3)o1 (configuration not stated)	-6.8%	/	/	/	/	/
SMILES	12-LOX inh	HT1080-NT tox	DT40 TDP1 CPT	IL-1B inflam inh	DT40 TDP1 no CPT	HT1080 IDH1KD tx
O=C(Nc1ccc(F)cc1)C1CCN(S(=O)(=O)c2cccc3nonc23)CC1	-1.0%	-8.2%	-3.4%	13.1	-17.3%	-0.7%
N#Cc1nccnc1S(=O)(=O)c1cccs1	316.0%	20.6µM*	0.651µM*	-98.4*	1.03µM*	?
Oc1c(C(Nc2cccnc2)c2ccc(C(F)(F)F)cc2)ccc2cccnc12 (configuration not stated)	/	/	?	/	8.91µM*	/
Nc1ccc(C=C2C=Cc3ccccc32)cc1	?	-13.3%	4.1%	-74.4*	0.6%	-9.1%
O=C(CN1CCCC1)Nc1ccc(Cl)cc1C(F)(F)F	1.8%	-0.2%	23.1µM*	-10.8	?	2.2%
COc1ccc(C(=O)N2CC[C@@H]3COCCN(C)[C@@H]3C2)c(OC)c1	19.7%	/	/	/	/	/
Cc1nc2ccccc2nc1SCC(=O)N1CCCCC1	-2.1%	/	/	/	/	/
Cc1ccc(NCC(=O)N/N=C/c2cccc(Oc3ccccc3)c2)cc1	28.7%	-13.0%	?	-77.1*	?	-12.9%
COc1cccc(N2CCN(c3ncnc4c3cnn4-c3ccc(C)cc3C)CC2)c1	-13.3%	23.1µM*	1.84µM*	-79.5*	2.59µM*	?
COCCNC(=O)[C@@H]1CCC[C@@H](NCc2nccn2C)CN(C)C(=O)C1	92.5%[176 µM]	/	/	/	/	/
Cc1c(Cl)cccc1-n1ncc(C(=O)NCCN2CCN(C)CC2)c1C1CCN(C(=O)OC(C)(C)C)CC1	-18.0%	/	?	/	25.9µM*	/
c1ccc2c(CCc3ccncc3)cccc2c1	-2.2%	-4.5%	-16.0%	-88.1*	-16.3%	-3.4%
CC(=O)C(Sc1ccc2nnc(-c3ccc(C)cc3)n2n1)C(C)=O	?	9.9%	11.6µM*	24.4	20.6µM*	-0.8%
Cc1cnc(C(=O)NC2C[C@H]3CC[C@@H](C2)N3C(=O)CC2CCCCC2)cn1 (some centres not stated)	-1.4%	/	/	/	/	/
COc1ccc(-c2noc(CC3CCN(C(=O)COc4ccc(C)cc4)CC3)n2)cc1	5.8%	/	/	/	/	/
CCC(C)[C@H](NC(=O)NCc1ccc(S(N)(=O)=O)cc1)C(=O)O (some centres not stated)	-5.9%	4.5%	4.5%	14.0	4.3%	4.5%
O=C(NCC1CCCN1S(=O)(=O)c1cccs1)C(=O)Nc1ccc(F)cc1F (configuration not stated)	-9.8%	-3.1%	?	1.0	?	0.1%
Cc1ncsc1CCNC(=O)c1ccc2nc(-c3ccccc3)cn2c1	45.3%	/	/	/	/	/
